# Mtb MbtI inh: inhibitors of Mycobacterium tuberculosis siderophore enzyme MbtI; P9WFX0; purified MbtI enzyme, fluorescence intensity read-out; inhibition, % (no concentration beside the values); 100,000 tested, 0.89% active; in the data active = inhibition mostly above about 56%, no sharp cut-off; inactive = mostly below about 77%
# Mtb MenB inh: inhibitors of Mycobacterium tuberculosis MenB enzyme; P9WNP5; MenB enzyme assay, absorbance read-out; inhibition, % (no concentration beside the values); 100,000 tested, 0.43% active; AID 540299; in the data active = inhibition above about 21%, passing the limit was not always enough
# Target sequence (P9WNP5 whole entry, looked up): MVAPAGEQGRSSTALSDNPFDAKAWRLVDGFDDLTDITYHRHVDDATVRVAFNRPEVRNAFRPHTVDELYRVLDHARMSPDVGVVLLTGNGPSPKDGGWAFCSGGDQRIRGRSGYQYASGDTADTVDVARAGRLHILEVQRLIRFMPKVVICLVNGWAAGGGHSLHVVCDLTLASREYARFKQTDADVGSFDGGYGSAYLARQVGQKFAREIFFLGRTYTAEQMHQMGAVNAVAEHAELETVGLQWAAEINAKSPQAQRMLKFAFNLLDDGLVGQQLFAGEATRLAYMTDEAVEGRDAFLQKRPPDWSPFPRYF
# PV pol inh: inhibitors of poliovirus RNA polymerase binding and polymerization; P03300; 150,000 tested, 0.66% active; % elongation, % (compound at 16.7 µg/mL); poliovirus polymerase elongation, fluorescence polarization; stronger effect = lower value; AID 588519; in the data active = % elongation below about 90%
# * hit, by the source's call; i = inactive; . = not tested or not shown. A selection: hits, their analogues and other compounds. The true share with any hit is near 1.5%.
SMILES,Mtb MbtI inh,Mtb MenB inh,PV pol inh
Cc1cc(C)c(C=C(C#N)C#N)[nH]1,-2,-467,105
Cc1oc2c(c1C(=O)O)C(=O)c1ccccc1C2=O,-3,-13,66*
C=CCOC(=O)COc1ccc2c3c(c(=O)oc2c1)CCC3,44,-3,100
Cc1ccc2c(c1)cc(C(=O)NCc1ccccc1C)n2C,.,.,108
CS(=O)(=O)c1ncc(Cl)c(C(=O)Nc2cccc(Cl)c2)n1,81*,10,102
CCOC(=O)CC1Sc2ccccc2N=C1SCC(=O)Nc1ccc(Cl)cc1Cl (stereo not given),96*,-54,110
COc1ccccc1-c1nnc(SCC(=O)c2ccc(F)cc2)n1-c1ccccc1,.,.,83*
O=C1C(=Cc2ccccc2)C(=O)c2ccccc21,95*,-96,93
Nc1ccc2c(c1)OC1(O)c3ccccc3C(=O)C21O (stereo not given),-12,-66,101
CCc1c(C)nc(N)n2c(SCc3ccc(C(F)(F)F)cc3)nnc12,6,-26,100
COc1ccc(NC(=O)C2CCN(S(=O)(=O)c3c(C)noc3/C=C/c3ccco3)CC2)cc1,.,.,102
Cc1c(C(=O)CSc2ncc(C#N)c(N)n2)c2ccccc2n1C,.,30*,102
COc1cc(Cl)c(C)cc1NC(=S)N(CCN1CCCCCC1)Cc1ccco1,6,-22,101
CN1/C(=C/C=C(C#N)C#N)C=Cc2ccccc21,-7,-13,104
Cc1nc(-c2c[nH]c(C(=O)O)c2)cs1,28,-15,93
Clc1ccccc1C1SCC2Nc3ccccc3CN21 (stereo not given),-5,71*,105
CC(C)OCCCNc1ncnc2sc3c(c12)CCCC3,.,.,-2.0*
CCOC(=O)c1ccc(NC(=O)NC(C)c2ccc3c(c2)OCO3)cc1 (stereo not given),15,-8,104
CC1=C(C(=O)Nc2ccccc2)C(c2ccc(C(=O)O)cc2)n2nc(SCC(=O)c3ccc(C)cc3)nc2N1 (stereo not given),.,.,108
Cc1cccn2c(=O)c(/C=N/NC(N)=O)c(NCc3ccco3)nc12,10,6,101
CCN1C(=O)/C(=C\c2ccc(-c3ccc(Cl)c(C(=O)O)c3)o2)SC1=S,67*,-159,75
CC(C)CNCCCN1CCOCC1,0,36*,101
CSc1nnc2[nH]c(=O)cc(N)n12,12,5,101
Cc1ccc(Cl)cc1N1CCN(C(=O)c2cnn(-c3ccc(Cl)cc3)c2C2CCNCC2)CC1,.,.,106
CC(C)(/C=N/N(Cc1ccccc1)c1ccccc1)CO,8,8,108
SMILES,Mtb MbtI inh,Mtb MenB inh,PV pol inh
C(=NCC1CCCO1)c1cccnc1 (stereo not given),-7,.,102
CCc1ccccc1NC(=O)CCC(=O)O,-9,32*,100
CC1(C)Nc2ccccc2C(=O)N1c1ccccc1,90,43*,102
O=C(NCc1ccc(Cl)cc1)c1cc2ccccc2nc1Cl,-3,.,99
c1ccc(CNC2=NCCC2)nc1,3,-43,100
O=C(NC(Cc1ccccc1)C(=O)OCc1ccccc1)c1cccs1 (stereo not given),-5,.,104
S=c1[nH]ncn1/N=C/c1ccccc1,86*,8,100
CCS(=O)c1ccccc1C(=O)OCC(=O)NCc1ccc(C)cc1 (stereo not given),0,-13,107
COc1ccc2c(c1)Cc1sc(NC(=O)c3cccc(Br)c3)nc1-2,.,.,97
Cc1nnn(C23CC4CC(CC(C(=O)NCc5ccc6c(c5)OCO6)(C4)C2)C3)n1,2,-9,99
CCN(CC)c1ccc(C=C2C(=O)c3ccccc3C2=O)c(O)c1,-8,4,83
C/C(=N\N=C(N)N)c1ccc(-n2ccnc2)cc1,7,-13,98
CCOC(=O)Cc1c(-c2ccccc2)c2cc(Cl)ccc2[nH]c1=O,-8,3,104
Cc1nc(C(F)(F)F)ccc1C(=O)Sc1nnc(-c2ccc(C(F)(F)F)nc2C)o1,12,7,103
CNC(=O)CN1C(=O)c2cccc3cccc1c23,23,-41,101
O=c1oc2c3c(ccc2c2c1CCCC2)OCN(CCc1ccccc1)C3,114,-2,102
O=C1c2ccccc2C(=O)c2c1ccc(O)c2O,0,3,98
C[C@H]([C@H](C)N1CC(=O)NC(=O)C1)N1CC(=O)NC(=O)C1,4,0,100
CC(CCc1ccccc1)NC(=O)Cn1c(=O)nc(-c2ccccc2)c2cc(Cl)ccc21 (stereo not given),.,.,103
COCCn1c(C)cc(O)c(C(c2ccccc2)N2CCN(c3ccc(F)cc3)CC2)c1=O (stereo not given),.,.,101
O=C(N[C@@H](Cc1ccccc1)C(=O)OCc1ccccc1)c1ccco1,-8,-11,80*
NC(=O)c1c(NC(=O)/C=C/c2cccs2)sc2c1CCCC2,53*,-43,99
CSc1c[nH]n(-c2ccccc2)c(=O)c1=O,78*,-4,98
O=C1CSc2nnc(C3COc4ccccc4O3)n2N1 (stereo not given),85*,-55,95
Cc1nn(-c2ccccc2)c2c1P(=S)(N1CCOCC1)OC(c1ccccc1)=N2 (stereo not given),59,4,88*
CC1CCCCC1Nc1n[nH]c(=S)s1 (stereo not given),28,-78,97
CCS(=O)(=O)c1ncc(Cl)c(C(=O)Nc2ccc(Cl)cc2)n1,63*,-14,103
